NS1 inh – influenza NS1 inhibition. Potency, µM (top dose mostly 46.1 µM), inactives show top-dose activity, positive = more growth. AID 2326. actives 0.4% (n = 270,000); note: potency is the fitted concentration of half-maximal effect; actives are rising curves; nearly all actives have a fitted effect of over 50% in size
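Recovery from NS1-induced slow growth read by OD600 in budding yeast switched to galactose assay medium (pH 6.0, -URA) at 1:100 dilution. Compound 23 nl per well; the matching strain lacking NS1 serves as control.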
Cruzain noTriton – inhibitors of Trypanosoma cruzi cruzain without detergent; P25779; purified cruzain, Z-FR-AMC fluorescence, no detergent; Potency, µM, inactives show max response, negative = inhibition, most hits filed as inhibitors; actives 2.3% (n = 200,000); AID 1476; active = well fitted curve in the direction sought with a large enough effect; inconclusive = small, poorly fitted or top-dose-only effect, or another doubt; inactive = no such curve, though single readings can be large; an effect the other way counts as inactive or inconclusive;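 note: potency is the fitted concentration of half-maximal effect; plate controls were enzyme without inhibitor for no effect and buffer without enzyme for full effect; nearly all actives have a fitted effect of over 40% in size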
Target sequence (P25779 123-467 limits assumed): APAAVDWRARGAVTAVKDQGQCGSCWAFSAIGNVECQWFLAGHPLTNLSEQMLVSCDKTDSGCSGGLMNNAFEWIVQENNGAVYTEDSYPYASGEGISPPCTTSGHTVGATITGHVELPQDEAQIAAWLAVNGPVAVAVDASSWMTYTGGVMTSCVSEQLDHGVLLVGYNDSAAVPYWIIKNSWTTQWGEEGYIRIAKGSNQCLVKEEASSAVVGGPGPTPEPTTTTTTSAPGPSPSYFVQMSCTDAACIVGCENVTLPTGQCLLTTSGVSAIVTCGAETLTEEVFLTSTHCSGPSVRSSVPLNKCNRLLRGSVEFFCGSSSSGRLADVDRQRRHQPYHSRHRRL
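Purified cruzain at 1.5 nM, pre-incubated 15 min with compound at room temperature in 100 mM sodium acetate pH 5.5, 5 mM DTT, 0.00005% Triton X-100. Reaction started with 2 uM Z-FR-AMC; AMC fluorescence increase over 60 s gives rate.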
Cruzain inh Det – blocks cruzain activity in presence of Triton detergent; P25779; purified cruzain, Z-FR-AMC fluorescence, 0.01% Triton; Potency, µM, for the others: max response, negative = inhibition, actives largely listed as inhibitors; actives 0.43% (n = 200,000); active = well fitted curve in the direction sought with a large enough effect; inconclusive = small, poorly fitted or top-dose-only effect, or another doubt; inactive = no such curve, though single readings can be large; an effect the other way counts as inactive or inconclusive;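 note: potency is the fitted concentration of half-maximal effect; plate controls were neutral wells for no effect and buffer without enzyme for full effect; nearly all actives have a fitted effect of over 40% in size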
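Compounds were screened in titration against cruzain (1.5 nM) with 0.01% Triton X-100 to counter colloidal aggregation. Activity was the AMC fluorescence increase over 60 s after adding 2 uM Z-FR-AMC at pH 5.5.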
NS1 inh valid – validation of influenza NS1 protein function inhibitors. activity change, negative = inhibition, % at 32.9 µM. shares compounds with NS1 inh. 1,400 tested, under 10 active. influenza NS1 function cell assay, 15-point titration. AID 492980; note: 0% is about no effect
Flu PR8 replic – reduces influenza A/PR/8/34 replication in MDCK cells. MDCK infected influenza A/PR/8/34, virus titer TCID50; stronger effect = lower value. shares compounds with NS1 inh. actives 30% (n = 95). AID 504647. virus titer (log TCID50), log10 TCID50 at 5 µM; call rule not given here
An asterisk follows results filed as active; ? = inconclusive; . = no result given. Shown is part of a subset that was picked to be rich in hits. Unless noted, calls come from the whole dose curve.

SMILES | NS1 inh | Cruzain noTriton | Cruzain inh Det | NS1 inh valid | others
CCN(CC)S(=O)(=O)c1cccc(C(=O)Nc2cccc(C)c2)c1 | 0% | -8% | -5% | .
COc1ccc(NC(=O)CSc2nnc(-c3cccs3)n2-c2ccccc2)cc1 | 2.8µM* | -24% | 2% | 12
COc1ccc(C2/C=C\CC(NC(=O)OCC3c4ccccc4-c4ccccc43)CC(=O)N2Cc2cccc(F)c2)cc1 (stereo not given) | . | ? | 1% | .
O=C(O)C(Cc1ccccc1)N1C(=O)/C(=C/c2ccccc2)SC1=S (stereo not given) | -5% | 0% | -13% | .
Cc1[nH]c2ccccc2c1NC(=O)CN1CCN(c2cccc(C(F)(F)F)c2)CC1 | -131% | ? | -16% | .
COC(=O)[C@@]1(Cc2ccccc2)[C@H]2c3cc(C(=O)N4CCCC4)n(Cc4ccc(C(F)(F)F)nc4)c3C[C@H]2CN1C(=O)c1ccccc1 | . | ? | -1% | .
CCNC(=O)c1cnc2sc(N3CCC(C)CC3)nn2c1=O | . | -14% | -9% | .
Cn1cc([N+](=O)[O-])c(C(=O)N2CCCCCC2)n1 | 18% | . | . | .
O=C1C=CC2=C3c4cc(O)c(O)cc4C[C@@]3(O)COC2=C1 | . | -10% | -1% | .
Cc1c2ccccc2c(CSC(=N)N)c2ccccc12 | -6% | 0% | 1% | .
Cc1nn(Cc2ccc(Cl)cc2)c(C)c1NC(=O)CSc1nc2c(c(C(F)(F)F)n1)CCc1ccccc1-2 | 23% | ? | 4% | .
Cc1cc(C)cc(NC(=O)Cn2nnc(C(=O)Nc3cc(C)cc(C)c3)c2N)c1 | . | ? | -5% | .
CCCn1c(C)nc2c(NCCCCN3CCCC3)nc(C)nc21 | . | -5% | 4% | .
COc1cc(C#Cc2c(-c3ccccc3)n(C)c3ccccc23)cc(OC)c1 | 16% | . | . | .
CC1(C)C(=O)C(c2ccccc2)=C2CN3C(=O)N(CCc4ccccc4)C(=O)C3(Cc3ccc(C(F)(F)F)cc3)C=C21 (stereo not given) | . | ? | -4% | .
CC[C@H](C)[C@@H](NC(=O)O[C@@H]1C(=O)c2ccc(OC)cc2O[C@H]1c1cccc(C(F)(F)F)c1)C(=O)OC | . | -3% | 5% | .
Cc1cc(C)c(S(C)(=O)=O)c(Oc2ccc(F)cc2)n1 | 2% | -2% | 7% | .
O=C(CSc1nnc(Nc2ccccc2)s1)Nc1cccc(S(=O)(=O)N2CCCCC2)c1 | 11µM* | ? | 4% | ?
Cc1ccccc1OCC(=O)Nc1ccc2nc(SCc3ccccc3)sc2c1 | . | ? | -1% | .
CC(C)(C)NC(=O)c1ccccc1-c1nc2ccccc2s1 | ? | . | . | 16 | Flu PR8 replic=8.5
O=C(CSc1nc2ccccc2c(=O)n1-c1ccccc1Cl)Nc1cccc(S(=O)(=O)N2CCOCC2)c1 | 11µM* | ? | -4% | 24 | Flu PR8 replic=6.7*
CCc1ccccc1NS(=O)(=O)c1ccc2c(c1)CC(=O)N2 | . | 3% | -5% | .
Cc1cccc2cc3c(N)c(C#N)sc3nc12 | -14% | -10% | -3% | .
CCOC(=O)c1ccc(NC(=O)c2c(NCc3cccs3)sc3c2CCCCC3)cc1 | . | -1% | -29% | .
COc1ccc(CCNC(=O)C2CCCN(S(=O)(=O)c3ccccc3)C2)cc1 (stereo not given) | -4% | . | . | .
SMILES | NS1 inh | Cruzain noTriton | Cruzain inh Det | NS1 inh valid | others
CC1CCN(c2ccc(-c3nc(C(C)C)no3)cc2[N+](=O)[O-])CC1 | . | ? | -11% | .
Oc1ccc(Nc2nc(-c3ccc(O)cc3)cs2)cc1 | 2.8µM* | -29% | -6% | 10
Cc1ccc(C)c(NC(=O)Cn2c(=O)n(Cc3ccc4c(c3)OCO4)c(=O)c3ccc(C(=O)NC4CCCCC4)cc32)c1 | . | -11% | 0% | .
COc1ccc(-n2c(Cc3cccn3C)nnc2SCC(=O)Nc2ccc(F)cc2)cc1 | ? | 30% | -6% | 8
O=C(Cn1c(NCCO)nc2ccccc21)NCCc1ccc(F)cc1 | 1µM* | 6% | 4% | -4
O=C(COc1ccccc1)NC(=S)Nc1ccc2c3c(cccc13)CC2 | 6% | ? | -8% | .
Cc1ccccc1Nc1nc(N)nc(CSCC(=O)Nc2cccc(Br)c2)n1 | ? | -9% | -1% | -11
C/C(=N/NC(=O)Cc1cc(=O)[nH][nH]1)c1ccc([N+](=O)[O-])cc1 | 13µM* | -3% | -8% | ?
CC[C@@H](CO)NC(=O)[C@H]1C=C2c3cccc4c3c(cn4C)C[C@H]2N(C)C1 | -4% | ? | 36% | .
Cc1ccc(OCC(=O)N/N=C2\CCOc3c(C)cccc32)cc1 | -3% | 4% | 1% | .
CC(=O)NC(=S)Nc1cccc2ccc(C)nc12 | 0% | . | . | .
Cc1cc(C)nc(NC(N)=NCCc2c[nH]c3ccccc23)n1 | 0% | . | . | .
CCN1CCCC1CN(Cc1cc2cc(C)ccc2[nH]c1=O)C(=O)Nc1ccccc1OC (stereo not given) | 11µM* | -6% | 2% | -6
Cc1ccc2c(c1)c(=O)c(C(=O)c1ccc3c(c1)OCO3)cn2Cc1ccc(Cl)cc1 | . | ? | -1% | .
COc1ccc(CNC(=O)CCc2c(C)nc3ncnn3c2C)cc1 | 5µM* | 10% | 3% | 0
Cc1cc(=O)[nH]c(SCC(=O)Nc2nc(-c3ccccc3)c(-c3ccccc3)o2)n1 | ? | ? | -12% | -14
COc1cc(NC(=O)CSc2nc(-c3ccc(C(C)C)cc3)no2)cc(OC)c1 | . | 5% | 1% | .
COc1ccc(OC)c(/C=N/NC(=O)c2nnn(-c3nonc3N)c2-c2cccs2)c1 | 5% | . | . | .
CCc1ccccc1NC(=O)c1cc(S(=O)(=O)N(CC)c2ccccc2)ccc1F | . | -5% | 0% | .
CCCCCCN(C(=O)CCCCCN1C(=O)NC(c2ccc(-c3ccccc3)cc2)C(C(=O)OCc2ccccc2)=C1C)C(C(=O)NCCCC)c1ccc(OCC(=O)OC)c(C(=O)OC)c1 (stereo not given) | 11µM* | . | . | -25
CCc1ccc(NC(=O)Cn2c(=O)n(CCCCC(=O)NCc3ccc4c(c3)OCO4)c(=O)c3ccccc32)cc1 | . | -8% | -4% | .
COc1cc(/C(C)=N/NC(=S)NC(C)C)cc(OC)c1OC | -10% | 0% | -7% | .
NCCC(O)C(=O)NC1C[C@@H](N)[C@H](O[C@@H]2OC(CN)C(O)C(O)C2O)C(O)[C@H]1O[C@H]1OC(CO)C(O)C(N)C1O (stereo not given in full) | . | 3% | 4% | .
COc1ccc(-c2nnc(SCC(=O)Nc3cccc(C(F)(F)F)c3)nc2-c2ccc(OC)cc2)cc1 | . | -22% | -5% | .
O=C(NCc1ccccc1Cl)c1ccccc1NC(=O)c1nsc2ccccc12 | . | 4% | 2% | .
c1nc(NCCc2cnc[nH]2)c2[nH]cnc2n1 | 0% | 6% | 2% | .
CN1CSC2=C(C#N)C(c3cccc(OCc4ccccc4)c3)CC(=O)N2C1 (stereo not given) | -103% | 6% | -13% | .
Cc1cc(OCc2ccc(C(=O)NN=C3CCCC3)cc2)ccc1Cl | 14µM* | ? | -6% | ?
COC(=O)c1ccc(CSc2nnc(NCc3ccccc3)s2)o1 | 14µM* | -7% | 2% | ?
Cc1sc(NC(=O)c2sc3nc4c(C)cccc4cc3c2N)c(C#N)c1C | ? | ? | -26% | 5

Bioassay records: PubChem BioAssay, National Center for Advancing Translational Sciences (NCATS)
